Source: PubChem BioAssay (Tox21)
A number with no mark means an inactive call. Inconclusive results are not listed. A call without a number means that no potency is given here. Activity calls are given as the source filed them. Unless noted, calls come from the whole dose curve; as a rule, active = well fitted curve in the direction sought with a large enough effect in the repeat runs; inconclusive = weak or mixed curves; inactive = no such curve, though single readings can be large; an effect the other way counts as inactive or inconclusive.

Assays:
[1] = biological target: Estrogen receptor beta (Homo sapiens) (UniProt Q92731); assay: qHTS assay to identify small molecule agonists of the estrogen receptor beta (ER-beta) signaling pathway (AID 1259377; active = well fitted activation curve with a large enough effect in the signal ratio in the repeat runs, not every such curve was filed as active; the % refers to the signal ratio; note: potency is the fitted concentration of half-maximal effect)
Sequence of Estrogen receptor beta (Homo sapiens) (Q92731 whole entry, looked up): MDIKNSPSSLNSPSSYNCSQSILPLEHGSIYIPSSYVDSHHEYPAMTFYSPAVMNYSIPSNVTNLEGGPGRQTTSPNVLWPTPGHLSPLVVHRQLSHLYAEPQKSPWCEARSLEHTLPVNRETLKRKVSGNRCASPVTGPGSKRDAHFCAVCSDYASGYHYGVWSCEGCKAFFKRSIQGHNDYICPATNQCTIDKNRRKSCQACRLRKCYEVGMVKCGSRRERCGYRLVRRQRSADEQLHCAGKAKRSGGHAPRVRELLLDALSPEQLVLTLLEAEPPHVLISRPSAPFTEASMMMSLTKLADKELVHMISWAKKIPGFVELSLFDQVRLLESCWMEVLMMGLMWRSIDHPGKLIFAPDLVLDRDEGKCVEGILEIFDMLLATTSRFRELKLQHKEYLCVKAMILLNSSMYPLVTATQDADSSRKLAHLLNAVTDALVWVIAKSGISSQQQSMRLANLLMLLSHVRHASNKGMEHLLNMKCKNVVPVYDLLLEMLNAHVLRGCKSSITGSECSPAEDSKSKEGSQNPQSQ
How it was run: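 HEK293T ER-beta-UAS-bla; 2% charcoal-stripped FBS; cells pre-incubated 6 hr, compound 16 hr, 37C/5% CO2; LiveBLAzer B/G FRET substrate 2 h RT; fluorescence intensity read.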

[2] = qHTS assay to identify small molecule agonists of the androgen receptor (AR) signaling pathway in the presence of an antagonist - cell viability counter screen (AID 1259379); note: nearly all actives have a fitted effect of over 25% in size; note: potency is the fitted concentration of half-maximal effect
How it was run: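 MDA-kb2 cells (MMTV-luciferase, AR/GR), 3,000/well, 5 h attachment, then 3.0 µM nilutamide (final) and compounds at 15 concentrations. Viability by CellTiter-Fluor fluorescence after 16 h at 37 °C, 0% CO2, in the reporter wells.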

[3] = biological target: Androgen receptor (Homo sapiens) (UniProt P10275); assay: qHTS assay to identify small molecule agonists of the androgen receptor (AR) signaling pathway in the presence of an antagonist (AID 1259381; calls by dose curve; note: nearly all actives have a fitted effect of over 15% in size; note: potency is the fitted concentration of half-maximal effect)
Sequence of Androgen receptor (Homo sapiens) (P10275 whole entry, looked up): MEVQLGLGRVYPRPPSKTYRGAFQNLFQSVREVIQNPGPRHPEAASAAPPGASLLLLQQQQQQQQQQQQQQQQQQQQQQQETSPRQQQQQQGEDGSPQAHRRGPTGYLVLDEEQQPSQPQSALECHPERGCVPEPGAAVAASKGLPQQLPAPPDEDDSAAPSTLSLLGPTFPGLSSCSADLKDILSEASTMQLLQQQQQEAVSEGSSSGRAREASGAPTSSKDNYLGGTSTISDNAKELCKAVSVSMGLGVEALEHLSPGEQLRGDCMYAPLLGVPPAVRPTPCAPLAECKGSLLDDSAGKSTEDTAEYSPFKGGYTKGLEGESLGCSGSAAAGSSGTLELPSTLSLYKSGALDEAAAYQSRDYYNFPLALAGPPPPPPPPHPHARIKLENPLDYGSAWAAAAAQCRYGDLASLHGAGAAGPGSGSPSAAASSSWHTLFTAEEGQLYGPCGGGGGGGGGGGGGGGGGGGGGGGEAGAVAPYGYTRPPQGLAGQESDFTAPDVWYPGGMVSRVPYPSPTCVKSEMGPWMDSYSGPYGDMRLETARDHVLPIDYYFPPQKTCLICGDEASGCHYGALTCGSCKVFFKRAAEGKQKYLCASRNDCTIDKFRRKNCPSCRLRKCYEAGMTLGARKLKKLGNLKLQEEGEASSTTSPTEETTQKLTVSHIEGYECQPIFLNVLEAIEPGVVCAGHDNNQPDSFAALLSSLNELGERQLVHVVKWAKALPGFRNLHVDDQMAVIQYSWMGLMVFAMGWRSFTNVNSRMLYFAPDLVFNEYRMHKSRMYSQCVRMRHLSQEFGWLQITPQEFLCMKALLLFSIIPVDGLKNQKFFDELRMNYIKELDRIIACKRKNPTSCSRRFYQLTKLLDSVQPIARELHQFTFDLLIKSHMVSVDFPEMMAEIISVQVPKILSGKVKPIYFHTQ
How it was run: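 MDA-kb2 cells carrying MMTV-luciferase (AR/GR responsive), 3,000 cells/well, co-treated with 3.0 uM nilutamide final. Compounds at 15 concentrations, 16 hr at 37C without CO2. Luciferase luminescence read after 30 min with ONE-Glo.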

[4] = qHTS assay to identify small molecule antagonists of the estrogen receptor beta (ER-beta) signaling pathway - cell viability counter screen (AID 1259382); note: nearly all actives have a fitted effect of over 55% in size; note: potency is the fitted concentration of half-maximal effect
How it was run: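 ER-beta-UAS-bla HEK293T cells in 2% charcoal-stripped FBS medium, treated with compound plus 1 nM 17-beta-estradiol for 16 h at 37C. Viability read by CellTiter-Glo luminescence after 30 min at room temperature in the same wells.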

[5] = biological target: Estrogen receptor (Homo sapiens) (UniProt P03372); assay: qHTS assay to identify small molecule agonists of the estrogen receptor alpha (ER-alpha) signaling pathway in the presence of an antagonist (AID 1259383; calls by dose curve; note: top concentration of the series differs between compounds; nearly all actives have a fitted effect of over 15% in size)
Sequence of Estrogen receptor (Homo sapiens) (P03372 whole entry, looked up): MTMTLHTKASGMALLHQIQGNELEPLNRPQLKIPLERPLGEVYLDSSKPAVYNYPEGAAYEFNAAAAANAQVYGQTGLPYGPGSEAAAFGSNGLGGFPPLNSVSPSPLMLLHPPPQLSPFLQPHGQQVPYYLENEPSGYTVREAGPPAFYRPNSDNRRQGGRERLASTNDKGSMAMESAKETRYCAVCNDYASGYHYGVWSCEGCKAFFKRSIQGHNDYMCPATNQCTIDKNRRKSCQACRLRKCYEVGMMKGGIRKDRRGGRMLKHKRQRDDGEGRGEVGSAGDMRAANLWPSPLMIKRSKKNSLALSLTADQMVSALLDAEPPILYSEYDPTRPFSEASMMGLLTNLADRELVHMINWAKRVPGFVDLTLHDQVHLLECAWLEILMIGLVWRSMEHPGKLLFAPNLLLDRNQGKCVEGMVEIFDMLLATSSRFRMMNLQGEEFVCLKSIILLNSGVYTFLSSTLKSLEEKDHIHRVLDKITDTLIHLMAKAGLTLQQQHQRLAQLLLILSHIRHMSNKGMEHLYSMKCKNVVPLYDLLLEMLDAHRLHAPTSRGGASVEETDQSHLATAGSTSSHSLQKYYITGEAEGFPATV
How it was run: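 VM7Luc4E2 cells express endogenous full-length ER-alpha with an ERE-luciferase reporter and were hormone-deprived for 5 days. Compounds at 15 concentrations were added with 10.0nM ICI-182,780 for 22hr at 37C. Luminescence was read with ONE-Glo.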

[6] = qHTS assay to identify small molecule agonists or antagonists of the thyroid stimulating hormone receptor (TSHR) signaling pathway - wild type cell line counter screen (AID 1259384; calls by dose curve)
How it was run: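 Wild-type HEK293 cells were plated 18 h at 37 C/5% CO2, pin-dosed with compound plus Ro20-1724 medium, held 30 min at room temperature, then given cAMP-d2 and anti-cAMP-cryptate; fluorescence was read after 1 h. Fifteen concentrations, triplicate.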

[7] = biological target: Thyrotropin receptor (Homo sapiens) (UniProt P16473); assay: qHTS assay to identify small molecule antagonists of the thyroid stimulating hormone receptor (TSHR) signaling pathway (AID 1259385; calls by dose curve; note: nearly all actives have a fitted effect of over 20% in size)
Sequence of Thyrotropin receptor (Homo sapiens) (P16473 whole entry, looked up): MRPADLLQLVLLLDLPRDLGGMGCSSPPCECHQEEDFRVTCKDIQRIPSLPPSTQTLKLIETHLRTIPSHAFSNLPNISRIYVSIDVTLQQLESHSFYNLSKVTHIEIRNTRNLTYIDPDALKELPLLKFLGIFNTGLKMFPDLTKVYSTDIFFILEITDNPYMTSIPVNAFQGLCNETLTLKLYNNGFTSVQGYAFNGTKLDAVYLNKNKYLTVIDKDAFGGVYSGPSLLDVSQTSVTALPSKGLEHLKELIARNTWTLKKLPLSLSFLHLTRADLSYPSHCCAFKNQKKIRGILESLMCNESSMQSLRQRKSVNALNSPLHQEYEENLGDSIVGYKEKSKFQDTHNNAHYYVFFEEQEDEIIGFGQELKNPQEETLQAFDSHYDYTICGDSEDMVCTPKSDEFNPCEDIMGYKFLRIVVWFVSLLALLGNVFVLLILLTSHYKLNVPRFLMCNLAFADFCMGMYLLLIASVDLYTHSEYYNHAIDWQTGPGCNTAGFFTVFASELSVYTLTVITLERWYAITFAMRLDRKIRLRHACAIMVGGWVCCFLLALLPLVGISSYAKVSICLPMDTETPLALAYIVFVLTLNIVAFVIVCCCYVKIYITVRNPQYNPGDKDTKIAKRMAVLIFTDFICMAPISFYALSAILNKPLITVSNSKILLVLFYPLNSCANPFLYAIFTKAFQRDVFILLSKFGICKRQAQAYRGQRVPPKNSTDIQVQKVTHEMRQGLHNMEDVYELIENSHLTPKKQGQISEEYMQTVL
How it was run: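 TSHR-HEK293 cells were plated and held 18 h at 37C/5% CO2, then given compound plus Ro20-1724 and stimulated with TSH at 1.5 ng/mL final. After 30 min at room temperature, cAMP was detected with cAMP-d2/anti-cAMP-cryptate (1 h) by fluorescence.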

[8] = qHTS assay to identify small molecule agonists of the estrogen receptor alpha (ER-alpha) signaling pathway in the presence of an antagonist - cell viability counter screen (AID 1259386);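 note: cells exposed to compounds for 22 h at 37 °C before the viability read; nearly all actives have a fitted effect of over 30% in size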; note: potency is the fitted concentration of half-maximal effect
How it was run: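 Cell viability in VM7Luc4E2 cells (endogenous full-length ER-alpha) measured by CellTiter-Fluor fluorescence in the same wells as the luciferase screen. Cells pre-cultured 5 days in charcoal-stripped serum, then treated 22 h with compounds at 15 concentrations plus 10.0nM ICI-182,780.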

[9] = biological target: Estrogen receptor beta (Homo sapiens) (UniProt Q92731); assay: qHTS assay to identify small molecule antagonists of the estrogen receptor beta (ER-beta) signaling pathway (AID 1259378; active = well fitted inhibition curve with a large enough effect in the signal ratio in the repeat runs, not every such curve was filed as active; the % refers to the signal ratio)
How it was run: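 ER-beta-UAS-bla HEK293T (GripTite) cells in 2% charcoal-stripped FBS medium were preincubated 6 hr at 37C, dosed with compound, then stimulated with 1 nM E2 (final) for 16 hr; beta-lactamase reporter read by B/G FRET fluorescence after 2 hr substrate loading.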

[10] = qHTS assay to identify small molecule agonists of the estrogen receptor beta (ER-beta) signaling pathway - cell viability counter screen (AID 1259380); note: nearly all actives have a fitted effect of over 30% in size; note: potency is the fitted concentration of half-maximal effect
How it was run: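 ER-beta-UAS-bla HEK293T cells in medium with 2% charcoal-stripped FBS, pre-incubated 6 hr, then treated 16 hr at 37C. Cytotoxicity read in the same wells by CellTiter-Glo luminescence after 30 min at room temperature.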

CCC1=C(C)CN(C(=O)NCCc2ccc(S(=O)(=O)NC(=O)NC3CCC(C)CC3)cc2)C1=O (stereo not drawn)
Potency [1]: inactive | Potency [2]: inactive | Potency [3]: inactive | Potency [4]: inactive | Potency [5]: inactive | outcome [6]: inactive | Potency [7]: inactive | Potency [8]: inactive

C/C(=C(\CCO)SS/C(CCO)=C(\C)N(C=O)Cc1cnc(C)nc1N)N(C=O)Cc1cnc(C)nc1N
Potency [9]: inactive | Potency [2]: inactive | Potency [10]: inactive | Potency [4]: inactive | outcome [6]: inactive | Potency [7]: inactive | Potency [8]: inactive

CCC(C)CCCC(C)(C)O (stereo not drawn)
Potency [9]: inactive | Potency [2]: inactive | Potency [10]: inactive | Potency [4]: inactive | outcome [6]: inactive | Potency [7]: inactive | Potency [8]: inactive

CCn1nc(Cc2ccccc2)cc1C1CCN(C[C@H]2C[C@H](N(C)[C@@H](C(=O)O)C(C)C)C[C@@H]2c2cccc(F)c2)CC1
Potency [1]: inactive | Potency [4]: inactive | outcome [6]: inactive | Potency [7]: inactive | Potency [8]: inactive

O=C(Nc1ccc2c(c1)Cc1ccccc1-2)C(F)(F)F
Potency [9]: inactive | Potency [2]: inactive | Potency [10]: inactive | Potency [4]: inactive | outcome [6]: inactive | Potency [8]: inactive

Cc1ccc2c(Cl)cc(Cl)c(O)c2n1
Potency [9]: inactive | Potency [2]: inactive | Potency [10]: inactive | Potency [3]: inactive | Potency [4]: inactive | Potency [5]: inactive | outcome [6]: inactive | Potency [7]: inactive | Potency [8]: inactive

C[C@@H](O)[C@H]1C(=O)N2C(C(=O)O)=C(S[C@@H]3CN[C@H](CNS(N)(=O)=O)C3)[C@H](C)[C@H]12
Potency [9]: inactive | Potency [2]: inactive | Potency [10]: inactive | Potency [4]: inactive | Potency [5]: inactive | outcome [6]: inactive | Potency [7]: inactive | Potency [8]: inactive

CC(=O)c1cccnc1
Potency [9]: inactive | Potency [2]: inactive | Potency [10]: inactive | Potency [4]: inactive | Potency [5]: inactive | Potency [8]: inactive

Cc1nc2sccn2c(=O)c1CCN1CCC(=C(c2ccc(F)cc2)c2ccc(F)cc2)CC1
Potency [1]: inactive | Potency [2]: inactive | Potency [10]: 13.3 µM (active) | Potency [5]: inactive | outcome [6]: inactive | Potency [8]: inactive

CCCc1ccc(OC)cc1
Potency [9]: inactive | Potency [2]: inactive | Potency [10]: inactive | Potency [3]: inactive | Potency [4]: inactive | Potency [5]: inactive | outcome [6]: inactive | Potency [8]: inactive

CCN(CC)CC(=O)OCC(=O)[C@@]1(O)CC[C@H]2[C@@H]3CCC4=CC(=O)CC[C@]4(C)[C@H]3[C@@H](O)C[C@@]21C
Potency [1]: inactive | Potency [10]: inactive | Potency [3]: 0.211 µM (active) | Potency [4]: inactive | Potency [5]: inactive | outcome [6]: inactive | Potency [7]: inactive | Potency [8]: inactive

CCOc1cc(OCC)c(C(C)=O)cc1OCC
Potency [1]: inactive | Potency [9]: inactive | Potency [3]: inactive | Potency [4]: inactive | Potency [5]: inactive | outcome [6]: inactive | Potency [7]: inactive | Potency [8]: 21.3 µM (active)

O=C(O)c1ccncc1
Potency [9]: inactive | Potency [2]: inactive | Potency [10]: inactive | Potency [3]: inactive | Potency [4]: inactive | outcome [6]: inactive | Potency [7]: inactive | Potency [8]: inactive

C1CCN(CN2CCCCC2)CC1
Potency [9]: inactive | Potency [2]: inactive | Potency [10]: inactive | Potency [4]: inactive | Potency [5]: inactive | outcome [6]: inactive | Potency [7]: inactive | Potency [8]: inactive

CCCN(C1CCN(C(=O)C2CCNCC2)CC1)[C@@H]1CCc2ccc(OC)cc2C1
Potency [1]: inactive | Potency [9]: inactive | Potency [3]: inactive | outcome [6]: inactive | Potency [7]: inactive | Potency [8]: inactive

FC1(F)C(F)(F)C(F)(F)C2(F)C(F)(C1(F)F)C(F)(F)C(F)(F)C1(F)C(F)(F)C(F)(F)C(F)(F)C(F)(F)C12F (stereo not drawn)
Potency [9]: inactive | Potency [2]: inactive | Potency [10]: inactive | Potency [4]: inactive | outcome [6]: inactive | Potency [7]: inactive | Potency [8]: inactive

COc1ccc(/C=C/S(=O)(=O)NC(=O)c2ccc(C)cc2Cl)cc1
Potency [1]: inactive | Potency [2]: inactive | outcome [6]: inactive | Potency [7]: inactive

O=C1c2ccccc2C(=O)c2c1ccc(O)c2O
Potency [1]: 7.5 µM (active) | Potency [2]: 23.7 µM (active) | Potency [10]: inactive | Potency [4]: inactive | outcome [6]: inactive | Potency [8]: 26.6 µM (active)

CC(C)(C(=O)O)c1ccc(C(O)CCCN2CCC(C(O)(c3ccccc3)c3ccccc3)CC2)cc1 (stereo not drawn)
Potency [9]: inactive | Potency [2]: inactive | Potency [10]: inactive | Potency [4]: inactive | outcome [6]: inactive | Potency [7]: inactive | Potency [8]: inactive

O=C(OCCOCCOCCOC(=O)c1ccccc1)c1ccccc1
Potency [9]: inactive | Potency [2]: inactive | Potency [10]: inactive | Potency [4]: inactive | Potency [5]: inactive | outcome [6]: inactive | Potency [7]: inactive | Potency [8]: inactive

CC(Cc1ccccc1)(NC(=O)CN)c1ccccc1 (stereo not drawn)
Potency [1]: inactive | Potency [9]: inactive | Potency [5]: inactive | outcome [6]: inactive | Potency [7]: inactive | Potency [8]: inactive

NC(=O)c1ccccc1C(N)=O
Potency [9]: inactive | Potency [2]: inactive | Potency [10]: 61.4 µM (active) | Potency [3]: inactive | Potency [5]: inactive | outcome [6]: inactive | Potency [7]: inactive | Potency [8]: inactive

CC(=O)Nc1ccn(C2COC(COC(=O)c3ccccc3)O2)c(=O)n1 (stereo not drawn)
Potency [1]: inactive | Potency [9]: inactive | Potency [10]: inactive | Potency [4]: inactive | outcome [6]: inactive | Potency [7]: inactive | Potency [8]: inactive

O=C(O)c1ccccc1-n1cc(C(=O)O)c(=O)c2cc(Nc3c(F)cc(F)cc3Cl)c(Cl)cc21
Potency [9]: inactive | Potency [2]: inactive | Potency [10]: inactive | Potency [4]: inactive | Potency [5]: inactive | outcome [6]: inactive | Potency [7]: inactive | Potency [8]: inactive

O=C(N[C@@H](Cc1ccccc1)[C@@H](O)C(=O)N1C[C@@H](O)[C@@H](O)C1)c1cc2cc(Cl)ccc2[nH]1
Potency [1]: inactive | Potency [2]: inactive | outcome [6]: inactive | Potency [7]: inactive | Potency [8]: inactive

CC(C)(Cc1c[nH]c2ccccc12)NCC(O)COc1ccccc1C#N (stereo not drawn)
Potency [1]: inactive | Potency [2]: inactive | Potency [10]: 29.8 µM (active) | Potency [4]: 26.6 µM (active) | outcome [6]: inactive | Potency [7]: inactive | Potency [8]: inactive

Nc1ccccc1Nc1ccccc1
Potency [1]: inactive | Potency [2]: inactive | Potency [10]: inactive | Potency [4]: inactive

OCCCO
Potency [9]: inactive | Potency [2]: inactive | Potency [10]: inactive | Potency [3]: inactive | Potency [4]: inactive | Potency [5]: inactive | outcome [6]: inactive | Potency [7]: inactive | Potency [8]: inactive

CC(C)(C)c1cc(C=O)cc(C(C)(C)C)c1O
Potency [9]: inactive | Potency [2]: inactive | Potency [10]: inactive | Potency [4]: inactive | outcome [6]: inactive | Potency [7]: inactive | Potency [8]: inactive

CC1=CC(=C(c2ccc(N)cc2)c2ccc(N)cc2)C=CC1=N
activation [1]: -6.24% [at 8.39 µM] | Potency [2]: 3.1 µM (active) | activation [5]: 0.281% [at 8.39 µM] | cAMP activity change [6]: -1.93% [at 8.39 µM] | activity change, negative = inhibition [7]: 0.722% [at 8.39 µM]

CCOc1ccc(NC(C)=O)cc1N
Potency [9]: inactive | Potency [2]: inactive | Potency [10]: inactive | Potency [3]: inactive | Potency [5]: inactive | outcome [6]: inactive | Potency [8]: inactive
